Among the data in ChEMBL document CHEMBL4513216, “Probing the Open Global Health Chemical Diversity Library for Multistage-Active Starting Points for Next-Generation Antimalarials” (ACS Infect Dis, 2020) are INHIBITION values, retold here.

Structures are written as SMILES. In all, about 69,000 compounds went through this assay and about 8,600 (12%) showed an effect of 50% or more. The entries come from a sample that favours strong results as a whole.

The assay deals with Plasmodium berghei. Nature of the assay: Screen against P. berghei liver stage (PbLuc), transformed with Luciferase, at 10uM. The assay is classed as functional, HepG2. To be noted: tested at 10 uM.
Turning to `Cn1c(NCC(O)c2ccc(F)cc2)c(C#N)c(=O)n(C)c1=O` (configuration not stated), the INHIBITION was found to be -60.8%.

As for `CCN(CC(C)C#N)C(=O)CNc1ccc(C(N)=O)c(C)c1` (configuration not stated), the INHIBITION came out at 92.5%.

Consider `Cc1cc(NCCc2nnc(N)s2)nc(-c2cccnc2)n1`, for which the INHIBITION worked out at 16.7%.

Regarding `O=C1CCC2(CCN(CC[C@@H](O)c3ccccc3)CC2)CN1CC1CC1`, the INHIBITION worked out at -51.7%.

For `Cc1cc(C)cc(OCC(O)CN2CCN(c3nccs3)CC2)c1` (configuration not stated), the INHIBITION is listed as 53.4%.

For the compound `COc1cc2nc3n(c(=O)c2cc1OC)CCN(C(=O)C1CCC1)CC3`, the INHIBITION worked out at 23.4%.

For the compound `c1ccc(OCCCN2CCN(c3ccc4nncn4n3)CC2)cc1`, the INHIBITION came out at 86.1%.

Consider `COCC(=O)N1CCCC(c2nc(N(C)C)ncc2-c2ccccc2)C1` (configuration not stated), for which the INHIBITION is on record as 42.5%.

`NCc1cnn(-c2ccccc2C(=O)NCCCn2ccnc2)c1`: the INHIBITION turned out to be 54.6%.

`Cc1[nH]ncc1CCCNC(=O)Nc1ccc2c(c1)OC1(CCCC1)O2`: the INHIBITION stood at 70.3%.

`Cc1ccc(NCc2cn3c(n2)CN(Cc2ccc(C)o2)CC3)nn1`: the INHIBITION worked out at 29.8%.

For the compound `COc1cc(N2CCC3(CCCN3Cc3cnn(C)c3)CC2)ncn1`, the INHIBITION was found to be 13.7%.

As for `Cc1cccc(CNC(=O)N(CCCO)C2CCc3ccccc32)n1` (configuration not stated), the INHIBITION is listed as -14.6%.

Consider `Cc1ccc(C)c(C(=O)N2CCN(C(=O)Cc3ccccn3)CC2)c1`, for which the INHIBITION turned out to be 29.7%.

For `CCOCCN1CCN(CC(O)c2ccc(OC)cc2)CC1` (configuration not stated), the INHIBITION was -9.39%.

`O=C(O)c1cc(N2C[C@H](NC(=O)C3CCOCC3)[C@@H](C3CC3)C2)ccn1`: the INHIBITION came out at 3.68%.

As to `Cc1cccc(C(=O)N2CCSCC2)c1NC(=O)c1cccnc1`, the INHIBITION stood at 45%.

Take `Cc1cncc(C2CCCN(C(=O)c3cn(C)nc3C)C2)n1` (configuration not stated): the INHIBITION came to 36.7%.

As for `COc1ccc(C[C@H]2CN(c3nnc(C)s3)CC[C@H]2OC)cc1`, the INHIBITION is on record as 61.9%.

On to `COc1cccc(-c2n[nH]c3c2CN(C(=O)c2cccc(=O)[nH]2)CC3)c1`, for which the INHIBITION amounted to 53.8%.

`Cc1cccc(C)c1OCC(O)CNCc1c(C)nn(C)c1N(C)C` (configuration not stated): the INHIBITION is 19.4%.

Turning to `O=C(O)c1ccnc(-c2ccnc(N3CCCCCC3)n2)c1`, the INHIBITION is on record as 4.41%.

As for `Cc1ccc(C#N)c(N2CCC(c3nccn3Cc3cscn3)CC2)n1`, the INHIBITION stood at 23.9%.

As to `Cc1cccc(NS(=O)(=O)c2cnn(C)c2)c1C#N`, the INHIBITION was found to be 18.9%.

Take `COc1cc(CN2CC(=O)N(c3ccc(C)cc3)CC2C)cc(OC)c1` (configuration not stated): the INHIBITION was 46.6%.

With `CCc1cccc(CC(=O)NC2CCN(C(=O)NC(C)(C)C)CC2)c1`, the INHIBITION is 12.6%.

Regarding `O=C(c1cc[nH]n1)N1CCOCC2(C1)CN(c1ccccc1)C(=O)CO2` (configuration not stated), the INHIBITION is -14.2%.

Take `CCC(Nc1cccc(OC)c1)C(=O)NCc1ccc2c(c1)OCO2` (configuration not stated): the INHIBITION came to 36.4%.

Turning to `O=C(CCNc1ncccn1)N1CCCC(n2ccnc2)C1` (configuration not stated), the INHIBITION amounted to 21.1%.

Consider `Cc1ccc(-n2nnc(C(=O)NC(C)C)c2C2CC2)cc1`, for which the INHIBITION turned out to be 15.5%.

As to `Cc1csc(N2CCN(C(=O)Cc3cccs3)CC2)n1`, the INHIBITION was 28.8%.

`CNc1snc(C)c1C(=O)N1CCCC(n2ccnc2C)C1` (configuration not stated): the INHIBITION worked out at 37.9%.

Regarding `CC(C)c1ccc(OCC(=O)N2CCOCC2c2ncon2)cc1` (configuration not stated), the INHIBITION is -50.8%.

On to `Cc1nn(C)c(C)c1C(C)NCc1ccc(OC(C)C)cc1` (configuration not stated), for which the INHIBITION is recorded as -37.7%.

Take `CN(C)C(=O)N1CCN(C(=O)c2cccc(Cl)c2)CC2(CNC(=O)C2)C1` (configuration not stated): the INHIBITION is given as 79.6%.

Consider `Cn1cc(-c2ncnc3c2CCN(C(=O)c2cscn2)CC3)cn1`, for which the INHIBITION is listed as 14.6%.

With `CCCN1CCC(Cc2noc(-c3cc4cccnc4nc3C)n2)CC1`, the INHIBITION is given as 12.9%.

Regarding `CC(=O)N1CCC2(CC1)CCN(C(=O)c1ccc(F)c(C(F)(F)F)c1)C2`, the INHIBITION came out at 12.4%.

Consider `CNS(=O)(=O)c1cccc(C(C)NCc2cccc(O)c2)c1` (configuration not stated), for which the INHIBITION is on record as 50.8%.

`COCCN(C)C[C@@H]1CN(c2nc(C)cc(C)n2)C[C@@H]1CO`: the INHIBITION was determined as 32.2%.

In the case of `CC(CNC(=O)c1ccc(Cl)cc1I)N1CCCC1` (configuration not stated), the INHIBITION is on record as 17.4%.

`CCOc1ccc(C#N)cc1NCC(=O)Nc1cc(C)no1`: the INHIBITION came out at 7.7%.

`O=S(=O)(c1c(F)cccc1F)N1CCCC1c1nnc2n1CCCCC2` (configuration not stated): the INHIBITION came to -21.2%.

Consider `O=C(c1c[nH]c(=O)c(Cl)c1)N1CCc2ccccc2C1`, for which the INHIBITION was determined as -29.6%.

Regarding `CC(O)CN1CCC(CNCc2ccccc2F)CC1` (configuration not stated), the INHIBITION was -34.365%.

For `CCC(C)(N)c1nc(C(C)C)cc(=O)[nH]1` (configuration not stated), the INHIBITION worked out at -4.35%.

As for `CC(C)(C)n1ncc2c1CCCC2NCc1ccc2c(c1)OCCO2` (configuration not stated), the INHIBITION was 93.1%.

As to `CCOC(=O)N1CCN(C(=O)c2cc(-c3ccc(C)cc3)on2)CC1`, the INHIBITION amounted to 23.4%.

For `OC1(CN2CCCC2)CCCN(Cc2cnc(-c3ccccc3)nc2)C1` (configuration not stated), the INHIBITION worked out at 45.7%.

As to `Nc1cccnc1N1CCCCCC1`, the INHIBITION was found to be -12.1%.

`COCCNC(=O)Nc1ccc(-c2nc(C(C)C)no2)cc1`: the INHIBITION is recorded as -36.4%.

`CC(C)C1SCC(=O)Nc2c1c(O)nn2C1CCCC1` (configuration not stated): the INHIBITION was determined as 1.04%.
